Experimental data from ChEMBL document CHEMBL3988442, “University of Dundee, Small-Polar-MMV Screening Library” (2021).

target: AMP-activated protein kinase, AMPK (Homo sapiens) (UniProt P54646+O43741+P54619+Q9UGJ0+Q9Y478+Q13131+Q9UGI9); test: AMP-dependent Kinase enzyme assay. An in vitro enzyme assay that detects ADP turnover that is directly proportional to AMPK activity. This uses naive AMPK that is activated during the assay with MK-8722; format: functional; set-up: scale not given: direction of the effect not stated beside the values; details: 30 µM

Which Percent Effect does the source give for `Cc1nc(N)cc(C2(C)CCCNC2)n1` (stereo not given) here?
The Percent Effect was 14.2%.

For `Cc1ccc(-c2cc(CN(CC(N)=O)CC(C)C)on2)cc1`, which Percent Effect is on record?
The Percent Effect was -6.41%.

With `O=C(NCCS(=O)(=O)N1CCN(c2ncccn2)CC1)C1CC1` as the compound, how does the Percent Effect read?
The Percent Effect was 1.52%.

For `CCc1csc(CNc2cc(C)nc(-c3cccnc3)n2)n1`, which Percent Effect is on record?
The Percent Effect was 18.4%.

Which Percent Effect does the source give for `CCc1nnc(CNC(=O)CCC2CCCCN2C)s1` (stereo not given) here?
The Percent Effect was -10.9%.

`COc1ccc(N2CCN(Cc3nc(CSC)no3)CC2=O)cc1` was tested. Which Percent Effect did it give?
Its Percent Effect is 1.27%.

`Cc1ccc(N2CCCC(Nc3nn4cc(C)nc4s3)C2)nn1` (stereo not given) was tested. Which Percent Effect did it give?
Its Percent Effect is 8.12%.

How did the Percent Effect turn out when `O=C(NCc1ccnc(OCC2CC2)c1)C1Cc2ccccc2O1` (stereo not given) was run?
The Percent Effect was -4.29%.

How did the Percent Effect turn out when `CC(C)(C)NC(=O)CN1CCCNCC1` was run?
The Percent Effect was -0.0888%.

How did the Percent Effect turn out when `O=C(CCn1ccc2ncccc2c1=O)N1CCCC1` was run?
The Percent Effect was -3.54%.

For `Cc1nc(OCC(=O)N2CCCC2)cc(-n2cccn2)n1`, which Percent Effect is on record?
Its Percent Effect is 3.39%.

`CN(Cc1nc(C2CC2)no1)C1CCS(=O)(=O)C1` (stereo not given) was tested. Which Percent Effect did it give?
Its Percent Effect is 2.02%.

How did the Percent Effect turn out when `COCCN1CCCC2(CCN(c3cc(C)c(C#N)c(C)n3)C2)C1=O` (stereo not given) was run?
The Percent Effect was -7.22%.

For `O=C(c1ccc(=O)[nH]c1)N1CCC(Oc2cccc(C(F)(F)F)c2)CC1`, which Percent Effect is on record?
The Percent Effect was -3.39%.

With `Cc1csc(N2CCC(CCN3CCCC3=O)CC2)n1` as the compound, how does the Percent Effect read?
Its Percent Effect is -12.1%.

How did the Percent Effect turn out when `CCc1c(C)nn(CCN2CC3(CCOC3)CCC2=O)c1C` (stereo not given) was run?
Its Percent Effect is -3.55%.

Which Percent Effect does the source give for `CN1CC2(CCCN(CCOCc3ccccc3)C2)OC1=O` (stereo not given) here?
The Percent Effect was -1.54%.

Which Percent Effect does the source give for `COc1ccc(C)cc1CN(CC(N)=O)C(C)C` here?
Its Percent Effect is 0.855%.

`O=C(Nc1ccccc1OCCc1ccccn1)N1CCOCC1` was tested. Which Percent Effect did it give?
The Percent Effect was 10.6%.

With `CC(C)(C)c1ccc(-n2ncc3c2CCCC3N)cc1` (stereo not given) as the compound, how does the Percent Effect read?
Its Percent Effect is 5.4%.

Which Percent Effect does the source give for `CC(C)c1nnc(C2CCN(CC(=O)Nc3cccnc3)CC2)o1` here?
The Percent Effect was -5.27%.

For `O=C(NCCn1ccnc1)C1COCC(=O)N1Cc1ccccc1` (stereo not given), which Percent Effect is on record?
Its Percent Effect is 5.07%.

For `Cc1cc(C)c(C#N)c(NCCSc2nncn2C)n1`, which Percent Effect is on record?
Its Percent Effect is -0.426%.

`Cc1cc(C)n(-c2cccc(NC(=O)N3CCC[C@@H]3CO)c2)n1` was tested. Which Percent Effect did it give?
The Percent Effect was -5.07%.

How did the Percent Effect turn out when `COCCN(CC(F)F)c1cc(C(F)(F)F)nc2ncnn12` was run?
The Percent Effect was 3.49%.

Which Percent Effect does the source give for `Cc1cc(C(=O)N2CCC(CCC(=O)NCCN(C)C)CC2)ccc1O` here?
Its Percent Effect is 21.5%.

Which Percent Effect does the source give for `CN1CCN([C@H]2CCN(C(=O)c3nn(C)cc3Cl)C[C@H]2CCCO)CC1` here?
The Percent Effect was 4.08%.

`Cc1noc(-c2ccc(N(C)Cc3nccs3)nc2)n1` was tested. Which Percent Effect did it give?
The Percent Effect was 5.7%.

With `COCCC(=O)N(C)CCC1=CCN(C)CC1` as the compound, how does the Percent Effect read?
Its Percent Effect is -12.9%.

`Cc1cc(N2CCN(Cc3ccsc3)C(CCO)C2)nc(N)n1` (stereo not given) was tested. Which Percent Effect did it give?
Its Percent Effect is 0.121%.

`COCc1nn(Cc2ccc(Cl)s2)c(=O)o1` was tested. Which Percent Effect did it give?
Its Percent Effect is 6.29%.

`N#Cc1cccnc1N1CCC(Nc2ccccc2)C1` (stereo not given) was tested. Which Percent Effect did it give?
The Percent Effect was 4.61%.

With `CN(C)Cc1ccc(C(=O)N2CCCC(COc3ccc(F)cc3)C2)o1` (stereo not given) as the compound, how does the Percent Effect read?
Its Percent Effect is 7.84%.

With `Cc1nc(CN2CCC(c3cc(N4CCCC4)ncn3)CC2)cs1` as the compound, how does the Percent Effect read?
The Percent Effect was 2.88%.

How did the Percent Effect turn out when `Cc1cc(NC(C)c2nnn[nH]2)n2nc(C)c(C)c2n1` (stereo not given) was run?
The Percent Effect was 20.6%.

For `O=C(COc1cccnc1)NCc1nncn1C1CCCCC1`, which Percent Effect is on record?
The Percent Effect was -3.67%.

`CN(CCC#N)C(=O)Cn1cnc2c(Br)cccc2c1=O` was tested. Which Percent Effect did it give?
Its Percent Effect is 2.35%.

Which Percent Effect does the source give for `CC(C)C(CNC(=O)CCn1cncn1)N1CCc2ccccc2C1` (stereo not given) here?
Its Percent Effect is 0.687%.

`O=c1c(CN2CCCCC2)coc2ccc(Cl)cc12` was tested. Which Percent Effect did it give?
The Percent Effect was -4.07%.

With `CCc1cnc(CNC(=O)NCCCO)s1` as the compound, how does the Percent Effect read?
The Percent Effect was 9.14%.
